Screens (PubChem BioAssay)
An excerpt weighted towards active compounds, which were near 2.3% of everything screened.
CHRM1 PAM: human CHRM1 positive allosteric modulation. CHO-K1 hM1, Fluo-8 calcium fluorescence, ACh EC20; 0% = ACh EC20, 100% = maximal ACh. P11229. activation, % at 3 µM. 360,000 tested, 0.088% active. AID 588819; in the data active = activation above about 19%, passing the limit was not always enough
Target sequence (P11229 whole entry, looked up): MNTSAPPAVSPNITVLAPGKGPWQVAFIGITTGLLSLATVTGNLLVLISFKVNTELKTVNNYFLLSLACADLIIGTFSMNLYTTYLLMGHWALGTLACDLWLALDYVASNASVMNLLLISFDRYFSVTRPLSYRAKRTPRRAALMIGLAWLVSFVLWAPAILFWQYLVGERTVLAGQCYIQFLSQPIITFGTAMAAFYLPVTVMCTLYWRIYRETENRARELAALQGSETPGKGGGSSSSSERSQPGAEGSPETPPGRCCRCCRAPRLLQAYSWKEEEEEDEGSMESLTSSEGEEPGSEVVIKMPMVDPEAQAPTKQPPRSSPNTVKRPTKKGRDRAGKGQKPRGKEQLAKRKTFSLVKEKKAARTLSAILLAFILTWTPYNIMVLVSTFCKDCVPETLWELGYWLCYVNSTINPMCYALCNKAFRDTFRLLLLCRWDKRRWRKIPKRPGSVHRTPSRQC
M1 PAM parental: counter-screen for M1 PAMs: effect in parental CHO-K1 cells | ATP EC20, Fluo-8 calcium fluorescence; 0% at ATP EC20, 100% at ATP max | 360,000 tested, 0.02% active | activation, % at 3 µM | AID 602247;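 active = activation above the run cutoff, the mean activation of all test compounds plus 3 SD, cut at about 40% in these data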;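 note: peak over basal fluorescence ratio in a 140 s read after ATP addition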
M1 antag: human CHRM1 antagonism | P11229 | CHO-K1 hM1, Fluo-8 calcium fluorescence, ACh EC80 antagonist | inhibition, % at 3 µM | 360,000 tested, 1.3% active | AID 588852;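 active = percent inhibition above its own plate's cutoff, namely the mean of that plate's compound wells plus 3 SD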;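 note: peak over basal fluorescence ratio during 140 s after agonist addition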
CHO-K1 Ca ag: M1 agonist counterscreen hit in parental CHO-K1 cells; activation, % at 3 µM; 360,000 tested, 0.48% active; Fluo-8 calcium fluorescence; scaled to maximal ATP response, vehicle zero; AID 602248; in the data active = activation above about 15%;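 note: untransfected CHO-K1 host cells lacking M1 receptor as counterscreen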
CHO-K1 Ca antag: nonselective inhibitor or artifact in parental CHO-K1 cells | ATP-induced calcium, Fluo-8 fluorescence | inhibition, % at 3 µM | 360,000 tested, 0.6% active | AID 602250;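 active = inhibition above a per-plate cutoff, the plate's mean sample inhibition plus 3 SD, cut at about 24% in these data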
CHRM1 agonist: activates human CHRM1 receptor. activation, % at 3 µM. AID 588814. CHO-K1 hM1, Fluo-8 calcium fluorescence, agonist mode; 0% DMSO, 100% acetylcholine EC100. 360,000 tested, 0.33% active;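 active = activation above the run's mean compound activation plus 3 SD, cut at about 16% in these data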;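 note: peak over basal fluorescence ratio within a 140 s kinetic read after compound addition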
Numbers stand for hits; n = inactive; x = no result shown.

SMILES	CHRM1 PAM	M1 PAM parental	M1 antag	CHO-K1 Ca ag	CHO-K1 Ca antag	CHRM1 agonist
COc1ccc([N+](=O)[O-])cc1NC(=O)c1cc(C)c(C)o1	n	n	n	n	25	n
O=C(CC1NCCc2ccccc21)Nc1ccc(Oc2ccccc2)cc1 (stereo not given)	n	n	n	20	n	n
Cc1ccc2c(c1)C1(C(=O)N2)N2CCCC2C(C(=O)c2ccc3ccccc3c2)C12C(=O)Nc1ccccc12 (stereo not given)	n	n	n	n	n	n
CC(C)(C)CC(=O)Nc1cc(S(=O)(=O)N2CCOCC2)ccc1N1CCCC1	n	n	n	n	n	n
OCC1(Cc2cccc(C(F)(F)F)c2)CCN(Cc2cc3ccccc3o2)CC1	n	n	n	n	n	n
CNc1ccc(C(O)(C(F)(F)F)C(F)(F)F)cc1C(O)(C(F)(F)F)C(F)(F)F	n	n	n	n	35.5	n
CCc1nc2ccc(C(=O)Nc3ccc4c(c3)OCC(=O)N4)cn2c1N(C)Cc1nccn1C	n	n	n	n	n	n
CC(C)c1ccccc1NC(=O)COc1ccc(C(=O)NCCc2ccccc2)cc1	n	n	n	n	n	n
Cc1ccccc1C1=Nn2c(nnc2-c2ccco2)SC1	n	n	n	n	n	n
C[C@@H](CN1C2=NC[C@H](Cc3ccc(O)cc3)N2C[C@H]1Cc1ccc(O)cc1)NC(=O)CCC1CCCCC1	n	n	n	n	n	n
O=C(NCCN1CCCCC1)c1ccco1	n	n	n	n	n	n
COc1ccccc1C(CNC(=O)c1cccc(S(=O)(=O)Nc2ccc(C)cc2)c1)N1CCCC1 (stereo not given)	n	n	78	n	n	n
Cc1ccc(C(=O)N(C)c2ccc(OCC(=O)N3c4ccc(C)cc4C4CN(C)CCC43)cc2)cc1 (stereo not given)	n	n	23	n	n	n
OCCC1CN(Cc2c(F)cccc2Cl)CCN1C1CCCC1 (stereo not given)	n	n	56.7	n	n	n
Cc1ccccc1OCCCN1C(=O)C(=O)c2cccc(C)c21	n	n	n	n	n	22
O=C(NCCc1ccc(Cl)cc1)C1CCCN(c2ncnc3c2nc2n3CCCCC2)C1 (stereo not given)	n	n	n	n	n	n
CCn1ncc(CN2CCCC(C(=O)c3cccc(OC(C)C)c3)C2)c1C (stereo not given)	n	n	98	n	n	n
CC(=O)c1ccc(N2CCN(S(=O)(=O)c3cccc4nsnc34)CC2)cc1	n	n	n	n	24.2	n
COc1cc2c(cc1OC)CN(c1nc(CN3CCOCC3)nc3sc4c(c13)CCCC4)CC2	n	n	n	n	n	n
O=[N+]([O-])c1ccc(N2CCN(Cc3ccccc3)CC2)c2c1no[n+]2[O-]	n	n	35	19	n	n
C[C@H]1c2cccc(O)c2C(O)=C2C(=O)[C@]3(O)C(O)=C(C(N)=O)C(=O)[C@@H](N(C)C)[C@@H]3[C@@H](O)[C@@H]21	n	n	n	n	n	25
CN1CCC(=C(c2ccccc2)c2ccc(Br)cc2)CC1	n	n	54	22	n	n
CCOC(=O)C1=C(C)N(CC(C)C)C(=O)/C1=C\c1ccc(OCC(=O)Nc2ccccc2)cc1	n	n	33.9	n	n	n
O=C1OCC(CO)(CO)N=C1NNc1ccccc1Cl	n	n	n	n	n	n
Cc1cc(NC(=O)CSCC(=O)NCc2cccc(C(F)(F)F)c2)no1	n	n	n	n	n	n
SMILES	CHRM1 PAM	M1 PAM parental	M1 antag	CHO-K1 Ca ag	CHO-K1 Ca antag	CHRM1 agonist
Cc1ccc(NC2=NCC(Cc3ccc(Br)cc3)S2)cc1 (stereo not given)	n	n	38	n	n	n
C=CCN(CC=C)C(=O)CN1C(=O)NC(Cc2c[nH]c3ccccc23)C1=O (stereo not given)	n	n	n	n	n	n
COc1ccc(CNC(=O)CNC(=O)c2ccc(Br)o2)cc1OC	n	n	n	n	n	n
CN(C(=O)COC(=O)C1CCN(S(=O)(=O)c2ccc3c(c2)OCCO3)CC1)C1CCCCC1	n	n	n	n	26	n
Cc1ccc(CCNC(=O)C2CCCN(c3ncnc4c3nc3n4CCCCC3)C2)cc1 (stereo not given)	n	n	n	n	n	n
CCOc1ccc(-n2c(-c3ccc(Cl)cc3)c[n+]3c2SCC3)cc1	n	n	50.2	n	n	n
COc1ccc(CCN(C)C(=O)COc2ccc(C(=O)c3ccccc3)cc2)cc1OC	n	n	n	n	n	n
COc1cc(NC(=O)c2ccccc2)c(OC)cc1NC(=O)CN1CCCCC1	n	n	n	n	26	n
COc1ccc(OCc2n(CC(=O)OC3CC(C)CCC3C(C)C)c3ccccc3[n+]2C)cc1 (stereo not given)	n	n	39	n	n	n
Cc1ccc(NC(=O)CNC(C)c2ccccc2)cc1 (stereo not given)	n	n	n	n	n	n
O=C(Nc1cccc(F)c1)NC1(C(=O)N2CCOCC2)CCCCC1	n	n	n	n	n	n
Nc1nc(CN2CCCCCC2)nc(Nc2ccccc2)n1	n	n	n	n	n	n
C=CC[C@H](CC(=O)N(CCO)Cc1ccccc1)C(=O)NC[C@H](OC(=O)[C@@H](CC=C)Cc1ccc(F)cc1)c1ccccc1	n	n	43.2	n	n	n
COc1ccc(NC(=O)Cn2nnc(C(=O)NCCc3ccccc3)c2N)cc1	n	n	n	19	n	n
Cc1ccc(/C=C2/C(=O)N(c3ccccc3)C(=S)N2C)o1	n	n	n	n	25	n
COc1ccc(/C=C2\CN(Cc3ccccc3)C/C(=C\c3ccc(OC)c(O)c3)C2=O)cc1O	n	n	28.3	n	n	n
CCOc1ccc(NS(=O)(=O)c2ccc(C(=O)N(C)CC(=O)Nc3ccccc3Br)cc2)cc1	n	n	n	n	n	n
CN(Cc1ccc(F)cc1)C(=O)C(Cc1ccccc1)NC(=O)c1ccccc1 (stereo not given)	n	n	n	n	n	n
NS(=O)(=O)c1ccc(NC(=O)CSc2nnc(Cc3cccs3)n2-c2ccccc2)cc1	n	n	n	n	n	n
CCOC(=O)c1ccc(NC(=O)NNC(=O)CCc2ccc(OC)cc2)cc1	n	n	n	n	n	n
O=C(NC1CCSC1=O)C1CC(=O)N(c2ccc(F)cc2)C1 (stereo not given)	n	n	n	n	n	n
Cc1ccc(NC(=O)Nc2ccc3c(c2)N(C)C(=O)CS3)cc1C	n	n	32	n	35	n
Cc1cc(/C=C2/SC(=S)N(c3cccc(Cl)c3)C2=O)c(C)n1-c1cccnc1	n	n	27	n	n	n
CCOC(=O)C1(Cc2ccccc2C#N)CCCCC1=O (stereo not given)	n	n	n	n	n	n
O=S(=O)(c1ccc(Cl)c(S(=O)(=O)N2CCCC2)c1)N1CCCC1	n	n	38	n	n	n
